This passage reports Potency results from PubChem BioAssay (NCATS).

Inconclusive results are not listed. Activity calls are given as the source filed them. Calls follow the shape of the dose curve; as a rule, active = well fitted cell-killing curve with a large enough effect; inconclusive = small, poorly fitted or top-dose-only effect, or effect the other way; inactive = no such curve, though single readings can be large or run the other way.
Potency is read from the fitted curve at half-maximal effect.

This test is described as follows: Quantitative High-Throughput drug screen in 47 multiple myeloma cell lines against the NCATS MIPE library collection: MOLP8_DSMZ cell viability assay (AID 1918977). Also: nearly all actives have a fitted effect of over 45% in size. The following applies: MOLP8 myeloma viability, CellTiter-Glo ATP luminescence, 48 h; series mostly up to 45.8 µM. An excerpt: PI: Beverly A. Mock Ph.D.
Laboratory of Cancer Biology and Genetics,
Center for Cancer Research, National Cancer Institute,
National Institute of Health, Bethesda, Maryland
Drug resistance and disease progression are common in multiple myeloma (MM) patients, underscoring the need for new therapeutic combinations. […] We hypothesized that effective combinations would reduce MYC expression and enhance p16 activity. […] These preclinical data identify potentially useful drug combinations for evaluation in drug-resistant MM and reveal potential mechanisms of combined drug sensitivity.
Described herein is the primary MIPE qHTS used to cherrypick compounds. Validated compounds were then further tested for potential synergistic activiy.
[1] Peat TJ, Gaikwad SM, Dubois W, Gyabaah-Kessie N, Zhang S, Gorjifard S, Phyo Z, Andres M, Hughitt VK, Simpson RM, Miller MA, Girvin AT, Taylor A, Williams D, D'Antonio N, Zhang Y, Rajagopalan A, Flietner E, Wilson K, Zhang X, Shinn P, Klumpp-Thomas C, McKnight C, Itkin Z, Chen L, Kazandijian D, Zhang J, Michalowski AM, Simmons JK, Keats J, Thomas CJ, Mock BA. Drug combinations identified by high-throughput screening promote cell cycle transition and upregulate Smad pathways in myeloma. Cancer Lett. 2023 Aug 1;568:216284. doi: 10.1016/j.canlet.2023.216284. Epub 2023 Jun 24. PMID: 37356470; PMCID: PMC10408729.
SEQUENCE No. (e.g., 1, 2, 3, etc.); […] (e.g., Cells, Incubation, Reagent, etc.); VALUE and DESCRIPTION.
1; Cells; 5 uL; white, solid bottom 1536-well Greiner assay plate.
2; Compounds; 23 nL; Kalypsis pin tool (Wako USA) equipped with a 1536-well pin head to transfer to the assay plates.
3; Incubation; 48 hours; 37C incubation.
4; Reagent;5uL; CellTiter Glo (Promega).
5; Detector; 425V; Luminescence; Viewlux PerkinElmer.
NOTES (numbers refer to Sequence numbers above)
1. The cell-based screening methods employed in this study were like those previously published. Briefly, the corresponding myeloma cell lines were screened in 1,536-well plates with 500 cells, 5-uL per well for inhibition of cell viability (assessed by measuring ATP levels with CellTiterGlo).
2. NCATS MIPE 4.0 library of approved and investigational drugs were added using the Kalypsis pin tool. Wells treated with DMSO only for 100% viability and media only for 0% viability were used as controls.
3. The assay plates were covered and incubated for 48 hours in a 37C, 5% CO2 incubator with controlled humidity.
4. After 48 hours, CellTilter-GloTM luminescent substrate mix (Promega) reagent was added to the assay plate and plates we incubated for 5 min at room temperature.
5. Signal was measured as median relative luminescence units on a ViewLux (PerkinElmer) multiplate reader.
[1] Heske CM, Davis MI, Baumgart JT, Wilson K, Gormally MV, Chen L, Zhang X, Ceribelli M, Duveau DY, Guha R, Ferrer M, Arnaldez FI, Ji J, Tran HL, Zhang Y, Mendoza A, Helman LJ, Thomas CJ. Matrix Screen Identifies Synergistic Combination of PARP Inhibitors and Nicotinamide Phosphoribosyltransferase (NAMPT) Inhibitors in Ewing Sarcoma. Clin Cancer Res. 2017 Dec 1;23(23):7301-7311. doi: 10.1158/1078-0432.CCR-17-1121. Epub 2017 Sep 12. PMID: 28899971; PMCID: PMC6636827.
On to `CCCn1c(=O)c2[nH]c(-c3cnn(Cc4cccc(C(F)(F)F)c4)c3)nc2n(CC)c1=O`, for which the Potency is 5900 nM (active).
The value for `COc1ccc(F)c(F)c1C(=O)c1cnc(NC2CCN(S(C)(=O)=O)CC2)nc1N` was 1320 nM (active); that for `CC=C1NC(=O)[C@H]2CSSCCC=C[C@H](CC(=O)N[C@H](C(C)C)C(=O)N2)OC(=O)[C@H](C(C)C)NC1=O` was 13.2 nM (active); that for `CCCCCN(CCC12CC3CC(CC(C3)C1)C2)C(=O)NCCCc1ccncc1` was 20900 nM (active).
As for `CC(=O)SC[C@@H](C)C(=O)N1CCC[C@H]1C(=O)N[C@@H](Cc1ccccc1)C(=O)O`, the Potency result is “inactive”.
For the compound `O=C(Nc1ncc(-c2cc(C(F)F)nn2-c2c(Cl)cccc2Cl)s1)C1CC1`, the Potency was 2090 nM (active).
As to `Clc1ccc2ncc(-c3cccc(NC4CNC4)n3)n2c1`, the Potency is 14800 nM (active).
The value for `CC(C)c1cc(C(=O)N2Cc3ccc(CN4CCN(C)CC4)cc3C2)c(O)cc1O` was 148 nM (active).
As for `O=c1c2ccccc2nc2n1CCc1c-2[nH]c2ccccc12`, the Potency entry was “inactive”.
The value for `CCOc1ccccc1OCCNC(C)Cc1ccc(OC)c(S(N)(=O)=O)c1` (stereo not given) was “inactive”.
The value for `CC(NCc1ccc2c(c1)nc(NC(=O)c1ccc(-c3cn[nH]c3)s1)n2CC(C)(C)O)C(C)(C)C` (stereo not given) was 209 nM (active).
On to `CNC(=O)c1cc(Oc2ccc(NC(=O)Nc3cc(C(C)(C)C)nn3-c3ccc4ncccc4c3)c(F)c2)ccn1`, for which the Potency was 4180 nM (active).
As for `Cc1nc(N)ncc1-c1nc(N2CCOCC2)c2sc(C(C)(C)O)cc2n1`, the Potency was 118 nM (active).
Take `Nc1ccn([C@@H]2CS[C@H](CO)O2)c(=O)n1`: the Potency entry is “inactive”.
The value for `COC(=O)Nc1ccc(-c2nc(N3CCOCC3)c3cnn(C4CCN(Cc5cccnc5)CC4)c3n2)cc1` was 59 nM (active); that for `COc1cc(=C2C=c3ccccc3=N2)[nH]c1=Cc1[nH]c(C)cc1C` was 469 nM (active); that for `CC1COC2(CCN(c3nc(=O)c4cc(C(F)(F)F)cc([N+](=O)[O-])c4s3)CC2)O1` (stereo not given) was “inactive”.
Turning to `CCC1=C[C@@H]2CN(C1)Cc1c([nH]c3ccccc13)[C@@](C(=O)OC)(c1cc3c(cc1OC)N(C)[C@@H]1[C@@](O)(C(=O)OC)[C@H](OC(C)=O)[C@]4(CC)C=CCN5CC[C@]31[C@@H]54)C2`, the Potency is 33.2 nM (active).
Under `Nc1cc(C(F)(F)F)c(-c2cc(N3CCOCC3)nc(N3CCOCC3)n2)cn1` stands 1050 nM (active).
`CCn1nnc2c(N3CCOCC3)nc(-c3ccc(NC(=O)Nc4ccc(C(=O)N5CCN(C)CC5)cc4)cc3)nc21`: the Potency is 3.7 nM (active).
The value for `O=C(NCCCNc1nc(Nc2cccc(NC(=O)N3CCCC3)c2)ncc1I)c1cccs1` was 5260 nM (active); that for `CCN1CCN(CC(=O)Nc2ccc(-c3cccc4c(=O)cc(N5CCOCC5)oc34)c3sc4ccccc4c23)CC1` was 526 nM (active).
With `CNC(=O)c1ccccc1Nc1nc(Nc2ccc(N3CCOCC3)cc2OC)ncc1Cl`, the Potency is 14800 nM (active).
The value for `O=C(O)[C@H](Cc1c[nH]c2ccccc12)N1C(=O)c2ccccc2C1=O` was “inactive”; that for `CC(=O)c1c(C)c2cnc(Nc3ccc(N4CCNCC4)cn3)nc2n(C2CCCC2)c1=O` was 18700 nM (active).
Under `C=CC(=O)Nc1cc2c(Nc3ccc(F)c(Cl)c3)ncnc2cc1C#CC(C)(C)N1CCN(C)CC1` stands 1050 nM (active); under `CN1CCN(Cc2ccc(NC(=O)Nc3ccc(Oc4cc(NC(=O)C5CC5)ncn4)cc3)cc2C(F)(F)F)CC1`, 332 nM (active).
The value for `Cc1cc(Nc2cc(NC(=O)c3c(Cl)cccc3Cl)ccn2)nc(N)n1` was 23500 nM (active); that for `Nc1nc(-c2nn(Cc3ccccc3F)c3ncccc23)nc(N)c1N1CCOCC1` was “inactive”.
For the compound `O=c1[nH]nc(Sc2ncc([N+](=O)[O-])s2)n1-c1ccc2c(c1)OCCO2`, the Potency was 1480 nM (active).
The value for `COc1cccc2c(NCc3ccccc3)nc(-n3c(N)nc4ccccc43)nc12` was 3320 nM (active); that for `CN(c1ncccc1CNc1nc(Nc2ccc3c(c2)CC(=O)N3)ncc1C(F)(F)F)S(C)(=O)=O` was 4180 nM (active).
As for `COc1cc(C(=O)N2CCC(N3CCN(C)CC3)CC2)ccc1Nc1ncc2c(n1)N(C)c1ccccc1C(=O)N2C`, the Potency is 2090 nM (active).
`Cn1cncc1[C@@](N)(c1ccc(Cl)cc1)c1ccc2c(c1)c(-c1cccc(Cl)c1)cc(=O)n2C`: the Potency was 7430 nM (active).
`CC(C)(C)c1cnc(CSc2cnc(NC(=O)C3CCNCC3)s2)o1`: the Potency is 83.3 nM (active).
The value for `CC[C@@]1(O)C(=O)OCc2c1cc1n(c2=O)Cc2cc3cc(O)ccc3nc2-1` was 662 nM (active); that for `CCS(=O)(=O)c1cccc(-c2cc(C(=O)NC3CCN(C)CC3)c(C)c3[nH]c4ncc(C)cc4c23)c1` was 1050 nM (active).
The value for `c1cc(-c2cnn3cc(-c4ccc(OCCN5CCCCC5)cc4)cnc23)ccn1` was 10500 nM (active).
`CC(C)Nc1cc(C(F)(F)F)cc2nc(NC(=O)c3cccnc3)nn12`: the Potency entry was “inactive”.
On to `NC(=O)c1c(OCc2c(F)cc(Br)cc2F)nsc1NC(=O)NCCCCN1CCCC1`, for which the Potency is 26400 nM (active).
